# Data reported in PubChem BioAssay (NCI).
# About 79,000 compounds went through this panel and 15% of them were active in at least one assay; those are over-represented in the sample as a whole. Values without a mark were called inactive. Activity calls are given as the source filed them. No stated cut-off is given here; in the data, active means growth inhibition above about 70%; inactive means the rest.
# Legend:
# [1] = NCI Yeast Anticancer Drug Screen. Data for the rad52 strain (AID 147);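 further: 0% = growth of vehicle-treated control cultures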; settings: S. cerevisiae rad52 mutant growth inhibition, active compounds read high
# Summary of the method: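 Here a repair-compromised yeast strain receives each compound; its growth is then quantified and normalised to vehicle-only controls.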
# [2] = NCI Yeast Anticancer Drug Screen. Data for the wt1 strain (AID 149);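 further: 0% = growth of vehicle-treated wt1 cultures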; settings: S. cerevisiae wt1 strain (SPY 50644) growth inhibition, active compounds read high
# Summary of the method: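 Using yeast strain wt1, compound-induced growth inhibition was determined against vehicle-treated cultures.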
# [3] = NCI Yeast Anticancer Drug Screen. Data for the rad50EPP+ strain (AID 151);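 further: 0% = growth of vehicle-treated control cultures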; settings: S. cerevisiae rad50 mutant strain, active compounds read high
# Summary of the method: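 Read-out is yeast growth inhibition relative to vehicle; cells used were the rad50EPP+ strain.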
# [4] = NCI Yeast Anticancer Drug Screen. Data for the mgt1 strain (AID 153); settings: S. cerevisiae mgt1 mutant growth inhibition, active compounds read high
# Summary of the method: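 Measured: inhibition of mgt1 yeast growth by compound, normalized to vehicle-treated cultures.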
# [5] = NCI Yeast Anticancer Drug Screen. Data for the rad50 strain (AID 155);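 further: 0% = growth of vehicle-only cultures of the same strain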; settings: S. cerevisiae rad50 strain growth inhibition, active compounds read high
# Summary of the method: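 Relative growth inhibition (compound vs vehicle) was measured in yeast with a defined repair-gene alteration.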
# [6] = NCI Yeast Anticancer Drug Screen. Data for the mec2-1 strain (AID 157); settings: S. cerevisiae mec2-1 strain, active compounds read high
# Summary of the method: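 Using mec2-1 yeast: add compound, measure growth, express inhibition versus vehicle-treated cultures.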
# [7] = NCI Yeast Anticancer Drug Screen. Data for the rad14 strain (AID 159);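 further: 0% = growth of vehicle-treated control cultures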; settings: S. cerevisiae rad14 strain growth inhibition, active compounds read high
# Summary of the method: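 Screen for anticancer potential: a yeast strain altered in DNA damage repair is grown with compound, and reduced growth is quantified against vehicle controls.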
# [8] = NCI Yeast Anticancer Drug Screen. Data for the sgs1 mgt1 strain (AID 161);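 further: 0% = growth of cultures given vehicle only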; settings: S. cerevisiae sgs1 mgt1 strain, active compounds read high
# Summary of the method: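 Percent growth inhibition was derived by comparing compound-exposed mutant yeast with vehicle-exposed cultures. The strain carries alterations in DNA damage repair.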
# [9] = NCI Yeast Anticancer Drug Screen. Data for the CLN2oe strain (AID 163);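 further: 0% = growth of vehicle-only control cultures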; settings: S. cerevisiae CLN2oe strain, active compounds read high
# Summary of the method: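 Whole-cell yeast growth assay. A strain engineered for altered cell-cycle control received compound, and inhibition relative to vehicle-treated cultures was recorded.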
# [10] = NCI Yeast Anticancer Drug Screen. Data for the bub3 strain (AID 167); settings: S. cerevisiae bub3 mutant strain, active compounds read high
# Summary of the method: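 Screening used yeast with an engineered genetic alteration affecting cell cycle control. Compound-exposed cultures were compared with vehicle cultures, and reduced growth was taken as inhibition.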
# [11] = NCI Yeast Anticancer Drug Screen. Data for the wt2 strain (AID 169);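 further: 0% = growth of vehicle-treated yeast cultures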; settings: S. cerevisiae wt2 strain growth inhibition, active compounds read high
# Summary of the method: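 Treated yeast vs. vehicle-treated yeast: growth inhibition determined.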
# [12] = NCI Yeast Anticancer Drug Screen. Data for the mlh1 strain (AID 171);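 further: 0% = growth of vehicle-treated control cultures of the same strain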; settings: S. cerevisiae mlh1 strain growth inhibition, active compounds read high
# Summary of the method: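 A yeast strain with a defined genetic lesion serves as the test organism. Cultures receive compound or vehicle, and growth is measured.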
# [13] = NCI Yeast Anticancer Drug Screen. Data for the sgs1 strain (AID 173);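 further: 0% = growth of vehicle-only control cultures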; settings: S. cerevisiae sgs1 mutant, active compounds read high
# Summary of the method: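 A genetically defined yeast mutant is incubated with the test compound, and its growth is compared to that of the same strain given vehicle.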
# [14] = NCI Yeast Anticancer Drug Screen. Data for the mlh1 rad18 strain (AID 175); settings: S. cerevisiae mlh1 rad18 strain growth inhibition, active compounds read high
# Summary of the method: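 Steps: expose repair-defective yeast to compound; measure growth; express inhibition against vehicle-treated controls.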
# [15] = NCI Yeast Anticancer Drug Screen. Data for the rad18 strain (AID 177); settings: S. cerevisiae rad18 mutant growth inhibition, active compounds read high
# Summary of the method: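 Measured value is growth inhibition of a yeast strain bearing a DNA repair alteration, referenced to vehicle-treated cells.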
# [16] = at 5.0 µM (retest, dose inferred, filed as 0.5)
# [17] = at 50.0 µM (retest, dose inferred, filed as 5.0)
structure (smiles),measurement,setting,value
CCCCCCCCCCCNC=O,growth inhibition,[1]; at 1.2 µM,-33%
same,growth inhibition,[1]; at 3.7 µM,-30%
same,growth inhibition,[1]; at 11.0 µM,-39%
same,growth inhibition,[1]; at 33.0 µM,34%
same,growth inhibition,[1]; at 100.0 µM,98% (active)
same,growth inhibition,[2]; at 1.2 µM,-18%
same,growth inhibition,[2]; at 3.7 µM,-10%
same,growth inhibition,[2]; at 11.0 µM,-9%
same,growth inhibition,[2]; at 33.0 µM,1%
same,growth inhibition,[2]; at 100.0 µM,98% (active)
same,growth inhibition,[3]; at 1.2 µM,-14%
same,growth inhibition,[3]; at 3.7 µM,-11%
same,growth inhibition,[3]; at 11.0 µM,0%
same,growth inhibition,[3]; at 33.0 µM,15%
same,growth inhibition,[3]; at 100.0 µM,97% (active)
same,growth inhibition,[4]; at 1.2 µM,-30%
same,growth inhibition,[4]; at 3.7 µM,-19%
same,growth inhibition,[4]; at 11.0 µM,-18%
same,growth inhibition,[4]; at 33.0 µM,72% (active)
same,growth inhibition,[4]; at 100.0 µM,98% (active)
same,growth inhibition,[5]; at 1.2 µM,-16%
same,growth inhibition,[5]; at 3.7 µM,-19%
same,growth inhibition,[5]; [16],1%
same,growth inhibition,[5]; at 11.0 µM,-41%
same,growth inhibition,[5]; at 33.0 µM,29%
same,growth inhibition,[5]; [17],96% (active)
same,growth inhibition,[5]; at 50.0 µM,89.9% (active)
same,growth inhibition,[5]; at 100.0 µM,98% (active)
same,growth inhibition,[6]; at 1.2 µM,-22%
same,growth inhibition,[6]; at 3.7 µM,-21%
same,growth inhibition,[6]; [16],7%
same,growth inhibition,[6]; at 11.0 µM,-20%
same,growth inhibition,[6]; at 33.0 µM,21%
same,growth inhibition,[6]; [17],96% (active)
same,growth inhibition,[6]; at 50.0 µM,91.3% (active)
same,growth inhibition,[6]; at 100.0 µM,98% (active)
same,growth inhibition,[7]; at 1.2 µM,-7%
same,growth inhibition,[7]; at 3.7 µM,-17%
same,growth inhibition,[7]; at 11.0 µM,-4%
same,growth inhibition,[7]; at 33.0 µM,30%
same,growth inhibition,[7]; at 100.0 µM,98% (active)
same,growth inhibition,[8]; [16],9%
same,growth inhibition,[8]; [17],93% (active)
same,growth inhibition,[8]; at 50.0 µM,92.5% (active)
same,growth inhibition,[9]; at 1.2 µM,-15%
same,growth inhibition,[9]; at 3.7 µM,-14%
same,growth inhibition,[9]; at 11.0 µM,-27%
same,growth inhibition,[9]; at 33.0 µM,-20%
same,growth inhibition,[9]; at 100.0 µM,98% (active)
same,growth inhibition,[10]; at 1.2 µM,-21%
same,growth inhibition,[10]; at 3.7 µM,-14%
same,growth inhibition,[10]; [16],22%
same,growth inhibition,[10]; at 11.0 µM,-12%
same,growth inhibition,[10]; at 33.0 µM,21%
same,growth inhibition,[10]; [17],97% (active)
same,growth inhibition,[10]; at 50.0 µM,89.4% (active)
same,growth inhibition,[10]; at 100.0 µM,98% (active)
same,growth inhibition,[11]; at 1.2 µM,-45%
same,growth inhibition,[11]; at 3.7 µM,-39%
same,growth inhibition,[11]; at 11.0 µM,-33%
same,growth inhibition,[11]; at 33.0 µM,-5%
same,growth inhibition,[11]; at 100.0 µM,98% (active)
same,growth inhibition,[12]; at 1.2 µM,-17%
same,growth inhibition,[12]; at 3.7 µM,-19%
same,growth inhibition,[12]; at 11.0 µM,-11%
same,growth inhibition,[12]; at 33.0 µM,69%
same,growth inhibition,[12]; at 100.0 µM,98% (active)
same,growth inhibition,[13]; at 1.2 µM,-14%
same,growth inhibition,[13]; at 3.7 µM,-17%
same,growth inhibition,[13]; at 11.0 µM,-19%
same,growth inhibition,[13]; at 33.0 µM,3%
same,growth inhibition,[13]; at 100.0 µM,99% (active)
same,growth inhibition,[14]; [16],-14%
same,growth inhibition,[14]; [17],97% (active)
same,growth inhibition,[14]; at 50.0 µM,88.6% (active)
same,growth inhibition,[15]; at 1.2 µM,-22%
same,growth inhibition,[15]; at 3.7 µM,-22%
same,growth inhibition,[15]; at 11.0 µM,-15%
same,growth inhibition,[15]; at 33.0 µM,54%
same,growth inhibition,[15]; at 100.0 µM,98% (active)
